Compound activity as filed in PubChem BioAssay.
Vaccinia mCherry – qHTS for Stage-Specific Inhibitors of Vaccinia Orthopoxvirus: mCherry Reporter Primary qHTS | Vaccinia virus mCherry reporter infection, fluorescence | Potency, µM (titrated, usually from 36.5 µM), actives largely listed as inhibitors | 310,000 compounds, 0.63% hits; calls by dose curve; tested in A549 cells; also: nearly all actives have a fitted effect of over 35% in size
MARV entry inh – qHTS for inhibitors of binding or entry into cells for Marburg Virus; 300,000 compounds, 1.8% hits; Marburg virus pseudotyped entry inhibition, cell reporter; Potency, µM (top dose mostly 37.8 µM), hits mostly inhibitors; calls by dose curve; tested in HEK293 cells
LASV entry inh – qHTS for Inhibitors of binding or entry into cells for Lassa Virus. Potency, µM (series often up to 37.9 µM), most hits filed as inhibitors. 300,000 compounds, 1.2% hits. AID 540256, 2011. Lassa virus pseudotype entry inhibition, cell reporter; calls by dose curve; tested in HEK293 cells; also: nearly all actives have a fitted effect of over 50% in size
FMDV antiviral – High Throughput Screening for Foot and Mouth Disease Virus Antivirals. FMDV antiviral cell-based qHTS. AID 1159524, 2015. 410,000 compounds, 1.2% hits. Potency, µM (highest dose often 57.9 µM), actives largely listed as inhibitors; calls by dose curve; tested in HEK293T cells; also: read-out not given here; nearly all actives have a fitted effect of over 45% in size
VACV Venus inh – qHTS for Stage-Specific Inhibitors of Vaccinia Orthopoxvirus: Venus Reporter Primary qHTS; Vaccinia virus Venus reporter expression, fluorescence; Potency, µM (series often up to 36.5 µM), hits mostly inhibitors; 330,000 compounds, 0.46% hits; calls by dose curve; tested in A549 cells; also: nearly all actives have a fitted effect of over 30% in size
HCMV antiviral – qHTS Assay for inhibitors of the human cytomegalovirus (HCMV). 410,000 compounds, 4.5% hits. activity change, negative = inhibition, % at 57.5 µM. HFF cells, HCMV-luciferase reporter, 72 h; hits give low values. AID 1259415, 2018; in the data active = activity change below about -60%; inconclusive = no clear call, values can overlap the other calls; inactive = above about -39%
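Cell-based, HFFs, 1000 cells/well, 16 h 37C; cpds in DMSO + HCMV-luc, MOI 1 PFU/cell; 72 h 37C; OneGlo luminescence after 5 min RT; norm. to buffer vs Salinomycin 10uM.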
Numbers stand for hits; n = inactive; u = inconclusive; x = no result given; [ ] = another dose, or the depositor's remark. An excerpt weighted towards active compounds, which were near 6.5% of everything screened.

SMILES	Vaccinia mCherry	MARV entry inh	LASV entry inh	FMDV antiviral	VACV Venus inh	HCMV antiviral
N#Cc1ccccc1CN1CCN(c2ncc(C(=O)NCc3ccco3)s2)C1=O	x	x	x	x	x	n
COc1cccc([C@@H]2Oc3ccc(Br)cc3C(=O)[C@@H]2OC(=O)Nc2cc(OC)c(OC)c(OC)c2)c1	x	n	x	x	x	x
CCc1cc(C(=O)NCC2Cc3cccc(-c4ccc(C(=O)OC)cn4)c3O2)no1 (centres undefined)	n	x	x	n	n	x
O=c1cc(CCl)[nH]c2nc3ccccc3n12	n[7.34 µM]	x	x	n	n[7.34 µM]	n
COc1ccc(OC)c(-c2csc(N(CC3CCCO3)C(=O)C3CCCCC3)n2)c1 (centres undefined)	x	n	n	n	x	-72
Cc1ccccc1CCNC(=O)c1ccc(Cl)c(S(=O)(=O)N2CC(C)OC(C)C2)c1 (centres undefined)	n	u	n	17.8µM	u	-88.4
COc1ccc(NC(=O)C(C2CC2)n2c(=O)c(-c3cc4ccccc4[nH]3)nc3ccccc32)cc1 (centres undefined)	u	x	x	n	u	-96.7
Cc1cccc(-c2noc(CN(C3CCCCC3)S(=O)(=O)c3ccc(F)cc3)n2)c1	n	n	n	n	n	n
O=C1CCCN1c1ncc(S(=O)(=O)c2ccc([N+](=O)[O-])cc2)s1	11.2µM	n	n	u	u	n
CCn1c(=O)c([N+](=O)[O-])c(NCCc2ccc(OC)c(OC)c2)c2ccccc21	n	u	u	22µM	n	-72
CC(NCc1ccc(-c2ccccc2)cc1)C(O)c1ccccc1 (centres undefined)	n	u	4.6µM	u	u	-101
CCCCNc1cccc2c1S(=O)(=O)N[C@@H](CC(C)C)CO2	x	u	x	x	x	n
CC(C)C[C@H]1CNC(=S)N1C[C@H]1CCCN1C[C@H](Cc1ccccc1)N1C[C@H](Cc2ccc(O)cc2)N(CC2CCCCCC2)C1=S	n	x	x	n	u	-84
COc1cc(CN(C(=O)c2ccccc2F)C2CCS(=O)(=O)C2)cc(OC)c1OC (centres undefined)	n	n	u	n	n	n
Cc1[nH]n(-c2ccccc2)c(=O)c1/C=N/Nc1nncc(-c2ccccc2)n1	4µM	4.1µM	4.1µM	x	u	-99
C/C(=N\NC(=O)COc1ccc(C(C)(C)C)cc1)c1ccccc1	n	n	n	n	n	n
CC(=O)N1CCc2cc(S(=O)(=O)N3CCc4ccccc43)ccc21	n	u	u	u	u	-67.9
CCOc1ccccc1OCCCC(=O)Nc1sccc1C(N)=O	n	u	n	n	n	-61
COc1ccccc1Nc1ccc(NC(=O)c2cccc([N+](=O)[O-])c2C)cc1	x	x	x	u	x	-62
COc1ccc(CCNc2nc(SCc3ccc(Cl)cc3)nc3ccccc23)cc1OC	n	x	n	n	n	n
O=C(CSc1nccn1Cc1ccccc1)Nc1ccc2c(c1)OCO2	n	x	n	n	n	n
CN(C)c1ccc(N/C=C/C(=O)c2ccccc2)cc1	x	u	6.5µM	10µM	x	n
Cc1sc2nc(SCc3ccccc3)n(Cc3ccco3)c(=O)c2c1C	n	u	u	n	n	n
O=C(CN1CCSC1=O)N1CCN(S(=O)(=O)c2ccccc2)CC1	x	x	x	n	x	n
Cc1ccccc1Cn1ccc(=NCc2ccccc2)cc1	n	n	n	n	n	-98.1
SMILES	Vaccinia mCherry	MARV entry inh	LASV entry inh	FMDV antiviral	VACV Venus inh	HCMV antiviral
COc1ccccc1C(=O)Nc1ccc2nc(SCC(=O)N(C)C)sc2c1	u	n	n	n	n	n
N#CC1=C(N)OC2=C(CCc3ccccc32)C1c1ccccc1 (centres undefined)	u	u	u	u	u	-92.5
COC(=O)N[C@@H](C=Cc1ccccc1)C(C(=O)OC)=C(C)NCc1ccccc1	x	n	x	x	x	x
CC(=O)c1sc(NCc2ccccc2)nc1C	n	n	u	n	n	n
O=C(c1ccccc1F)N1C[C@@H]2[C@H](c3ccccc31)[C@H](CO)N2C(=O)c1ccccc1	x	x	x	x	x	n
CCOc1ccccc1Nc1nc(-c2sc(C)nc2C)cs1	3.55µM	u	n	n	u	n
COCCCn1c(=N)c(C(=O)NCC2CCCO2)cc2c(=O)n3cccc(C)c3nc21 (centres undefined)	n	u	n	n	n	n
COc1ccc(NC(=O)CSc2c3c(nc4cc(Cl)ccc24)CCCC3)cc1OC	n	u	u	u	n	n
C1=C2C[N+]3(CCCC3)CC2Cc2ccc3ccccc3c21 (centres undefined)	n[1.46 µM]	u	n	n	n	-65.0
